According to the supplement of paper PMC11732987, “Enantioselective OTUD7B fragment discovery through chemoproteomics screening and high-throughput optimisation” (Communications Chemistry, 2025):

What follows are compounds tested against COPS5 (UniProt Q92905) (assay: log2 ratio of Biotin-Ahx-Ub-VS probe labelling (fragment/DMSO); higher = less target engagement (more negative = stronger competition), active = hit call of the paper (q ≤ 0.05, log2 ratio ≤ -1)). Conditions: compound concentration: 200 uM; treatment time: 3 h.
Chain of COPS5 (Q92905 whole entry, looked up, the tested form may be a part): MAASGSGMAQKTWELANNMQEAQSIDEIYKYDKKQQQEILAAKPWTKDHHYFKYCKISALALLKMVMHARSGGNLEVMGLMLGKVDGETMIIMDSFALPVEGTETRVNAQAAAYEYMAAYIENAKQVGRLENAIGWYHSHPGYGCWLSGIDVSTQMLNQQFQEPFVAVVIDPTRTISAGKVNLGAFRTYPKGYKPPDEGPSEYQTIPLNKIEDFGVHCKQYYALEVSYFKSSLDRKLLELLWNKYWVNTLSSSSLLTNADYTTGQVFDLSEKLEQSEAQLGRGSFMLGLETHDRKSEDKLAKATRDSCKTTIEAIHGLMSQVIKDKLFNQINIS
Description: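 Competitive ABPP in HEK293T cell lysate. Lysates were treated with each chloroacetamide fragment at 200 µM for 3 h, then with Biotin-Ahx-Ub-VS (0.5 µM, 1 h), NeutrAvidin-enriched and analysed by diaPASEF LC-MS/MS. Protein LFQ was median-normalised; average log2 ratio is fragment/DMSO from an unpaired t-test (n=3 treated, n=44 DMSO). Hits: q ≤ 0.05, log2 ratio ≤ -1, unique peptides ≥ 2.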

log2 ratio of Biotin-Ahx-Ub-VS probe labelling, inactive:
CCCn1nccc1NC(=O)CCl -0.308, CC(=O)Nc1ccc(NC(=O)CCl)cc1 -0.0874, CS(=O)(=O)c1ccc(NC(=O)CCl)cc1 0.0438, O=C(CCl)Nc1cc(Cl)ccc1-n1cncn1 -0.332, O=C(CCl)N1CCc2nc[nH]c2C1c1ccc(Cl)cc1 (stereo not given) -0.139, CC(NC(=O)CCl)c1cccc2ccccc12 (stereo not given) 0.127, CN(C)C(=O)c1ccc(CNC(=O)CCl)cc1 0.0838, O=C(CCl)N1CCCCC12CCOCC2 0.0647, O=C(CCl)NCc1cccc(N2CCCC2=O)c1 -0.0124, Cc1cccc(NC(=O)[C@@H]2CCCN2C(=O)CCl)n1 -0.0478, Cl.O=C(CCl)NC1(c2ncccn2)CCC1 0.0888, Cl.Cn1nccc1C(NC(=O)CCl)c1ccccc1 (stereo not given) 0.313, Cl.O=C(CCl)NCc1cc2c(nc1O)CCCC2 -0.023, Cc1nc(CC2CCN(C(=O)CCl)CC2)no1 0.22, CCN(Cc1ccc(C#N)cc1F)C(=O)CCl -0.0333, O=C(O)C1Cc2ccccc2CN1C(=O)CCl (stereo not given) 0.15, O=C(CCl)N1CCOCC1C1CC1 (stereo not given) 0.143, O=C(CCl)N(C1=CCCCC1)C1CC1 -0.00116, Cl.O=C(CN1CCN(C(=O)CCl)CC1)Nc1ccc(F)cc1 0.0025, O=C(CCl)N1CCC(=C(F)CO)C1 -0.253, CC1Cc2ccccc2N1C(=O)CCl (stereo not given) 0.169, Cc1ccc(CC(NC(=O)CCl)c2ccccn2)cc1.Cl (stereo not given) -0.0198, COc1ccc(-c2csc(NC(=O)CCl)n2)cc1 0.189, O=C(CCl)NC1(c2ccc3c(c2)OCCO3)CCCC1 -0.172, COc1ccc(C2CCCN2C(=O)CCl)c(OC)c1 (stereo not given) -0.524, O=C(CCl)Nc1cc2c(cc1Cl)OCCO2 0.135, O=C(CCl)N1CCOCCC1c1ccccc1 (stereo not given) -0.0175, O=C(CCl)N1CCC(c2ccn[nH]2)C1 (stereo not given) 0.121, O=C(CCl)Nc1cccc2ncccc12 0.251, Cc1nc(CN2CCN(C(=O)CCl)CC2)cs1 -0.305, CC(O)CC1CCN(C(=O)CCl)CC1 (stereo not given) -0.25, Cc1cccn2cc(CCNC(=O)CCl)nc12.Cl -0.284, CC1(NC(=O)CCl)CCS(=O)(=O)C1 (stereo not given) 0.0148, O=C(CCl)Nc1cc2c(cc1Cl)OCCCO2 -0.0643, NS(=O)(=O)c1ccc(Cl)c(NC(=O)CCl)c1 0.226, Cl.O=C(CCl)N1CCCC(c2ncc[nH]2)C1 (stereo not given) 0.0747, Cc1ccc(CN(C)C(=O)CCl)o1 0.0171, Cc1cccnc1NC(=O)C1CCN(C(=O)CCl)CC1.Cl -0.025, CC1CN(c2ccc(NC(=O)CCl)cc2)CC(C)O1 (stereo not given) 0.159, CC(=O)C1CCCCN1C(=O)CCl (stereo not given) -0.141
